Test results taken from PubChem BioAssay AID1851 (National Center for Advancing Translational Sciences (NCATS), 2009).
“And” between values parts separate entries of the source, which are not always exact repeats. Equal values may be shown once. The whole screen tested about 16,000 compounds, of which about 5,800 (36%) were called active. Inconclusive results (about 23%) are left out. Calls come from the whole dose curve; as a rule, active = well fitted curve in the direction sought with a large enough effect; inconclusive = small, poorly fitted or top-dose-only effect, or effect the other way; inactive = no such curve, though single readings can be large or run the other way. The list shows a part of the results. Some structures have more than one record in an assay (separate samples or runs), and their calls can disagree.

Molecular target: Cytochrome P450 2C19 (Homo sapiens) (UniProt P33261)
Assay: Cytochrome panel assay with activity outcomes
Conditions: recombinant CYP, pro-luciferin dealkylation, luminescence, p450-cyp2c19; series mostly up to 57.1 µM
% is set by controls: 0 for no effect and ±100 for the full control effect.

Cytochrome P450 2C19 (Homo sapiens), sequence (P33261 whole entry, looked up): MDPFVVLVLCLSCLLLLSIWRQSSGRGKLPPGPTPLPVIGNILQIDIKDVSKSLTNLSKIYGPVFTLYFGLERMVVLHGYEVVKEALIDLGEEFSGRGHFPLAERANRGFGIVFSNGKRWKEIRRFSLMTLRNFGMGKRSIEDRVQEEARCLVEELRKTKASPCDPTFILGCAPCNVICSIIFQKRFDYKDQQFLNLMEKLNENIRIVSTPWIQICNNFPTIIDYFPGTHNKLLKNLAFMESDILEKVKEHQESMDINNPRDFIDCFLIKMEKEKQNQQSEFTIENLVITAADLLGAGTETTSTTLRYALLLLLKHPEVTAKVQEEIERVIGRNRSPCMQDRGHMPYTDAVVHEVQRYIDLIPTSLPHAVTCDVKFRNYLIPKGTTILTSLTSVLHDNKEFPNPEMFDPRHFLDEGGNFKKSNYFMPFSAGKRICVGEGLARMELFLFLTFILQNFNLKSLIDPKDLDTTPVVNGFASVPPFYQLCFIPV

Row | SMILES | AC50 | activity, negative = inhibition
1 | CCCn1nc2cc(C(=O)NCCCCc3ccccc3)ccc2c1OCC | 6.31 µM (active) | 
2 | O=C(Nc1ccccc1N1CCOCC1)c1ccc([N+](=O)[O-])cc1 | inactive | 
3 | c1cncc(-c2nc(N3CCNCC3)c3ccccc3n2)c1 | inactive | 
4 | Clc1cccc(CSc2nnc(-c3sccc3-n3cccc3)o2)c1 | 1.58 µM (active) | 
5 | CC(C)c1ccc(OCc2ccc(C(=O)N3CCN(c4ccccn4)CC3)cc2)cc1 | 11.2 µM (active) | 
6 | c1cc(-c2sc(-c3ccncc3)c(-c3ccncc3)c2-c2ccncc2)ccn1 | 1.58 µM (active) | 
7 | O=C(Nc1ccc([N+](=O)[O-])cc1Cl)c1cc(Cl)ccc1O | inactive | 
8 | NCCNC(=O)c1ncsc1-c1cccc(F)c1 | inactive | 
9 | Cc1c(OCC(F)(F)F)ccnc1CSc1nc2ccccc2[nH]1 | 1.58 µM (active) | 
10 | O=C(NC1CCCCC1)C(c1cccs1)N(C(=O)C(F)(F)F)c1ccccc1 (centres undefined) | 1.58 µM (active) | 
11 | NCCCCCc1nnc(SCc2ccccc2Cl)o1 | 4.47 µM (active) | 
12 | CCn1c(SCC(=O)Nc2ccccc2C(=O)OC)nnc1-c1ccc(N)cc1 | 0.178 µM (active) | 
13 | COc1ccc(C(=O)N2CCC3(CC2)CN(Cc2ccc(C#N)cc2)C3)cc1 | inactive | 
14 | CC(C)CC(=O)Nc1ccccc1-c1nnn(CC(=O)N2CCc3ccccc3C2)n1 | 14.1 µM (active) | 
15 | COc1ccc2cc(CCNC(=O)C3CC3)c(=O)[nH]c2c1 | inactive | 
16 | c1ccc2c(-n3ccnc3)nc(-c3ccoc3)nc2c1 | 20 µM (active) | 
17 | CN(Cc1ccco1)c1ncnc2ccc(-c3ccccc3Cl)cc12 | 3.16 µM (active) | 
18 | CCc1cc2c(=O)c(-c3cnn(-c4ccccc4)c3)coc2c(CN2CCOCC2)c1O | 20 µM (active) | 
19 | Cc1ccc2ccccc2c1CSc1nc(N)nc2c1ncn2CC(C)C | 3.98 µM (active) | 
20 | CCCCOC(=O)Nc1ccc(C)c(Cl)c1 | 2 µM (active) | 
21 | C=C1CC[C@H](O)C/C1=C/C=C1\CCC[C@]2(C)[C@H]1CC[C@H]2[C@@H](C)/C=C\[C@@H](C)C(C)C | inactive | 
22 | O=C(Nc1cccc(OC(=O)c2cccnc2)c1)c1cccnc1 | inactive | 

Row | SMILES | AC50 | activity, negative = inhibition
23 | O=c1c(-c2ccc(F)cc2)nc2cnc(N3CCOCC3)nc2n1Cc1cccs1 | inactive | 
24 | O=C(NNC(=S)Nc1ccccc1)c1ccco1 | inactive | 
25 | COC(=O)c1ccc2ccn(CC(=O)NC3CCCCC3)c2c1 | 1.58 µM (active) | 
26 | Cc1cc(Cl)ccc1OCCCC(=O)N1CCN(C)CC1 | 5.62 µM (active) | 
27 | CCN1/C(=C/c2ccc3cccc(C)c3[n+]2CC)Sc2ccccc21 | inactive | 
28 | Cc1ccc(COc2ccc(Br)cc2/C=N/O)cc1 | 1 µM (active) | 
29 | Cc1noc(C)c1-c1ccc2ncnc(NCCN3CCOCC3)c2c1 | inactive | 
30 | COc1ccc(COC(=O)N/N=C2/C[C@@H](O)[C@@H](O)[C@@H]3[C@H]4C(=O)N(c5ccc(F)cc5F)C(=O)[C@@H]4CC[C@@H]23)cc1 |  | -19.3% [at 11.4 µM] (inactive)
31 | O=C(O)c1ccc2c(c1)C(=O)N(C(Cc1ccc(O)cc1)C(=O)O)C2=O (centres undefined) | inactive | 
32 | Fc1ccc(Nc2ncncc2-c2ccccc2C(F)(F)F)cc1 | 7.94 µM (active) | 
33 | CC(C)(C)[Si](C)(C)c1c2c(nc3ccc(OCc4ccccc4)cc13)-c1cccc(=O)n1C2 | inactive | 
34 | O=C1C[C@@H](O)[C@@H](O)[C@H]2[C@@H]3C(=O)N(Cc4ccc5c(c4)OCO5)C(=O)[C@@H]3CC[C@H]12 |  | 37.1% [at 11.4 µM] (inactive) and -14% [at 11.4 µM] (inactive)
35 | O=C(c1ccco1)N1CCC2(CC1)CN(C(c1ccccc1)c1ccccc1)C2 | inactive | 
36 | NS(=O)(=O)c1cc(C(=O)O)cc(N2CCCC2)c1Oc1ccccc1 | inactive | 
37 | COc1ccc(NC(=O)N2CCCC3(CCN(C(=O)c4cc(C(F)(F)F)cc(C(F)(F)F)c4)CC3)C2)cc1 | inactive | 
38 | CC(=O)OC[C@@H]1O[C@@H](O/N=C2/C[C@@H](O)[C@@H](O)[C@@H]3[C@@H]4C(=O)N([C@@H](C)c5ccccc5)C(=O)[C@H]4CC[C@@H]23)[C@H](OC(C)=O)[C@H](OC(C)=O)[C@@H]1OC(C)=O |  | 23% [at 11.4 µM] (inactive)
39 | O=C(c1ccc2c(=O)n(Cc3ccco3)c(=S)[nH]c2c1)N1CCN(c2ccccc2)CC1 | 2.24 µM (active) | 
40 | COc1cc2nc(N3CC=[N+](C(=O)c4ccco4)CC3)nc(N)c2cc1OC | inactive | 
41 | O=C(NCCOC(=O)c1ccc(C(=O)OCCNC(=O)c2cccnc2)s1)c1cccnc1 | 7.94 µM (active) | 
42 | Cc1ccc(N=C/C(C(=O)C(F)(F)F)=C(\O)c2cccs2)cc1 | 3.16 µM (active) | 
43 | Cc1cc(C(=O)N/N=C/c2cccc(OC(=O)c3ccco3)c2)n[nH]1 | 25.1 µM (active) | 
44 | CCC/C=C(\CCC)C(NC(=O)Oc1ccc(F)cc1)c1ccc(C(=O)OC)cc1 (centres undefined) | inactive | 

Row | SMILES | AC50 | activity, negative = inhibition
45 | CCCSc1nc(C)cc(C)c1C(N)=O | inactive | 
46 | Cc1ccc(C2NC(c3ccc(C)cc3)C(C)C(=NO)C2C)cc1 (centres undefined) | 0.562 µM (active) | 
47 | NOCC(=O)O | inactive | 
48 | Cn1c(=O)n(CC#N)c2ccccc21 | inactive | 
49 | O=C(Nc1cnc2ccccc2c1)c1cccc(-n2cnnn2)c1 | inactive | 
50 | O=C(O)[C@@H]1[C@@H](C(=O)O)[C@]23C[C@@]2(C(=O)O)[C@]2(C(=O)O)CCC3=C3CCCC312 |  | 37.4% [at 11.4 µM] (inactive)
51 | CC(=O)N[C@@H](C(=O)O)C(C)(C)SN=O | inactive | 
52 | O=C(c1ccccc1)c1ccc2n1CC[C@H]2C(=O)O | inactive | 
53 | COc1ccc(CO/N=C/c2c(C)[nH]c(=O)[nH]c2=O)cc1 | inactive | 
54 | COC(=O)N1CCC2(CCCN(Cc3ccccc3)C2)CC1 | inactive | 
55 | CCOc1cc(NC(=O)c2cccs2)c(OCC)cc1NC(=O)c1ccco1 | inactive | 
56 | O=C1N(c2ccccc2)c2ccccc2C1(Cc1ccncc1)Cc1ccncc1 | 0.2 µM (active) | 
57 | CCCCOc1ccc(C(=O)CCN2CCCCC2)cc1 |  | -38.9% [at 25.6 µM] (inactive)
58 | COc1ccccc1CN1CCC2(CCNCC2)CC1 | inactive | 
59 | CC1(C)CC(=O)c2c(Cc3ccccc3)n[nH]c2C1 | 15.8 µM (active) | 
60 | CCCCCCCCC(=O)NCc1cc(OC)c(O)cc1I | inactive | 
61 | CS(=O)(=O)Nc1cccc(-c2nc(N3CCNCC3)c3ccccc3n2)c1 | inactive | 
62 | CCN1C(=O)[C@H]2[C@H]3[C@H](O)[C@H](O)C/C(=N/OC[C@@H](C)[C@H](OCc4ccccc4)C(C)C)[C@@H]3CC[C@@H]2C1=O |  | -18.6% [at 11.4 µM] (inactive)
63 | C=CCNC(=O)/C(=C\c1ccc2c(c1)OCO2)NC(=O)c1ccc(Br)cc1 | 8.91 µM (active) | 
64 | CCCc1cc2c(cc1NC(=O)c1ccccc1C)OCO2 | 0.178 µM (active) | 
